Reference: PubChem BioAssay AID1159580 (chemical genetic matrix, 2015)
The whole screen tested about 5,500 compounds, of which about 2,000 (36%) were called active. Roughly 18% stayed inconclusive and do not appear here. Rule as the data show it: active = normalized growth mostly below about 0.91 (no sharp cut-off); inconclusive = no clear call, values can overlap the other calls; inactive = mostly above about 0.92. The list shows a part of the results.

Assay: chemical genetic growth profiling, strain panel (AID 1159580);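 also: tested at 20 µM; growth read once vehicle control cultures reached saturation at 30 °C; 1 = growth at the plate median or of vehicle wells; lower values mean less growth of the strain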
Details: S. cerevisiae deletion strains, growth OD

Measured: normalized growth

CCC(C)c1ccccc1NC(=O)c1cc2cccc([N+](=O)[O-])c2[nH]1 (stereo unspecified)
inactive: locus YAR019C, strain CDC15, hits give low values 0.932 | locus YBL105C, strain PKC1, hits give low values 0.914 | locus YBR135W, strain CKS1, hits give low values 0.912 | locus YBR136W, strain MEC1, hits give low values 0.923 | locus YBR160W, strain CDC28, hits give low values 0.924 | locus YDL017W, strain CDC7, hits give low values 0.928 | locus YDL028C, strain MPS1, hits give low values 0.92 | locus YDL101C, strain DUN1, hits give low values 0.949 | locus YDL108W, strain KIN28, hits give low values 0.921 | locus YDL132W, strain cdc53, hits give low values 0.896 | locus YDL214C, strain PRR2, hits give low values 0.904 | locus YDR052C, strain DBF4, hits give low values 0.965 | locus YDR054C, strain cdc34, hits give low values 0.957 | locus YDR226W, strain ADK1, hits give low values 0.936 | locus YDR477W, strain SNF1, hits give low values 0.792 | locus YER123W, strain YCK3, hits give low values 0.851 | locus YER133W, strain GLC7, hits give low values 0.893 | locus YFL009W, strain cdc4, hits give low values 0.906 | locus YFL029C, strain CAK1, hits give low values 0.925 | locus YFR003C, strain YPI1, hits give low values 0.93 | locus YFR019W, strain FAB1, hits give low values 0.978 | locus YFR028C, strain CDC14, hits give low values 0.967 | locus YGR040W, strain KSS1, hits give low values 0.826 | locus YGR052W, strain FMP48, hits give low values 0.867 | locus YGR092W, strain DBF2, hits give low values 0.7 | locus YHR082C, strain KSP1, hits give low values 0.905 | locus YHR205W, strain SCH9, hits give low values 0.964 | locus YIL147C, strain SLN1, hits give low values 0.916 | locus YJL128C, strain PBS2, hits give low values 0.994 | locus YJL157C, strain FAR1, hits give low values 0.884 | locus YJR016C, strain ILV3, hits give low values 0.911 | locus YJR066W, strain TOR1 (second series), hits give low values 0.905 | locus YJR066W, strain TOR1, hits give low values 0.767 | locus YKL048C, strain ELM1, hits give low values 0.912 | locus YKL067W, strain YNK1, hits give low values 0.897 | locus YKL101W, strain HSL1, hits give low values 0.83 | locus YKL193C, strain SDS22, hits give low values 0.92 | locus YKL203C, strain TOR2, hits give low values 0.783 | locus YLR133W, strain CKI1, hits give low values 0.902 | locus YLR403W, strain SFP1, hits give low values 0.859 | locus YML070W, strain DAK1, hits give low values 0.846 | locus YMR001C, strain CDC5, hits give low values 0.917 | locus YMR205C, strain PFK2 (second series), hits give low values 0.894 | locus YMR277W, strain FCP1, hits give low values 0.921 | locus YNL006W, strain LST8, hits give low values 0.915 | locus YNL020C, strain ARK1, hits give low values 0.905 | locus YNL161W, strain CBK1, hits give low values 0.924 | locus YNL183C, strain NPR1, hits give low values 0.774 | locus YNL207W, strain RIO2, hits give low values 0.905 | locus YNL222W, strain SSU72, hits give low values 0.917 | locus YNL307C, strain MCK1 (second series), hits give low values 0.826 | locus YOL078W, strain AVO1, hits give low values 0.924 | locus YOL136C, strain PFK27, hits give low values 0.869 | locus YOR061W, strain CKA2, hits give low values 0.818 | locus YOR119C, strain RIO1, hits give low values 0.805 | locus YOR231W, strain MKK1, hits give low values 0.631 | locus YOR329C, strain SCD5, hits give low values 0.917 | locus YPL031C, strain PHO85, hits give low values 0.832 | locus YPL153C, strain RAD53, hits give low values 0.723 | locus YPL204W, strain HRR25, hits give low values 0.834 | locus YPL209C, strain IPL1, hits give low values 0.921 | locus YPR025C, strain CCL1, hits give low values 0.919 | locus YPR106W, strain ISR1, hits give low values 0.958 | locus YPR111W, strain DBF20, hits give low values 0.99 | strain NNK1, hits give low values 0.945 | strain TSCII, hits give low values 0.911
active: locus YHR030C, strain SLT2, hits give low values 0.543 | locus YHR079C, strain IRE1, hits give low values 0.219 | locus YJL095W, strain BCK1, hits give low values 0.266 | locus YLR113W, strain HOG1, hits give low values 0.656 | locus YPL256C, strain CLN2, hits give low values 0.785
